Experimental data taken from ChEMBL document CHEMBL1961873, “Compounds: GSK PKIS; Assays: Nanosyn kinase panel” (2012).

What was measured:
[1] = target: T1, Inhibitor of nuclear factor kappa-B kinase subunit epsilon (Homo sapiens) (UniProt Q14164); conditions: at 1 µM;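 also: reported values are averaged percent inhibition figures against human IKKε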
T1 sequence (whole entry): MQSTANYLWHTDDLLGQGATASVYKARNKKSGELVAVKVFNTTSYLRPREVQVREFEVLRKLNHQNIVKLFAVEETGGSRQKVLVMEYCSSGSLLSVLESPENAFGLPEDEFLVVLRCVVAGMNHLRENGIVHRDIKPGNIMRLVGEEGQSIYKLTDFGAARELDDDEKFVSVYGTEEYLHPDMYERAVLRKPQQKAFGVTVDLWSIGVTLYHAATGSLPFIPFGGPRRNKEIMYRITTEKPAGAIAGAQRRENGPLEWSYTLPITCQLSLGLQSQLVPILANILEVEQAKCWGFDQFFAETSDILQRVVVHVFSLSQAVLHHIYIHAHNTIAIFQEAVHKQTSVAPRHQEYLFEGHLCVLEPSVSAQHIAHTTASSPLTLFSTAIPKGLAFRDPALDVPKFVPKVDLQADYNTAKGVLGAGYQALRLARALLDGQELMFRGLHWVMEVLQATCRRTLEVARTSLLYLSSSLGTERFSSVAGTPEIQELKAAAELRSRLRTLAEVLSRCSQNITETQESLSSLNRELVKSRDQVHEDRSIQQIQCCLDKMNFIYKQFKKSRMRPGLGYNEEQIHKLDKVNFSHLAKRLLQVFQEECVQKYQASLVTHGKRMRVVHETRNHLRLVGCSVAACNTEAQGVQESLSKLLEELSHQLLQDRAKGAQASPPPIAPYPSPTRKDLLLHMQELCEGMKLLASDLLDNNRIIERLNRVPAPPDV

[2] = target: T2, Serine/threonine-protein kinase Nek1 (Homo sapiens) (UniProt Q96PY6); conditions: at 0.1 µM
T2 sequence (whole entry): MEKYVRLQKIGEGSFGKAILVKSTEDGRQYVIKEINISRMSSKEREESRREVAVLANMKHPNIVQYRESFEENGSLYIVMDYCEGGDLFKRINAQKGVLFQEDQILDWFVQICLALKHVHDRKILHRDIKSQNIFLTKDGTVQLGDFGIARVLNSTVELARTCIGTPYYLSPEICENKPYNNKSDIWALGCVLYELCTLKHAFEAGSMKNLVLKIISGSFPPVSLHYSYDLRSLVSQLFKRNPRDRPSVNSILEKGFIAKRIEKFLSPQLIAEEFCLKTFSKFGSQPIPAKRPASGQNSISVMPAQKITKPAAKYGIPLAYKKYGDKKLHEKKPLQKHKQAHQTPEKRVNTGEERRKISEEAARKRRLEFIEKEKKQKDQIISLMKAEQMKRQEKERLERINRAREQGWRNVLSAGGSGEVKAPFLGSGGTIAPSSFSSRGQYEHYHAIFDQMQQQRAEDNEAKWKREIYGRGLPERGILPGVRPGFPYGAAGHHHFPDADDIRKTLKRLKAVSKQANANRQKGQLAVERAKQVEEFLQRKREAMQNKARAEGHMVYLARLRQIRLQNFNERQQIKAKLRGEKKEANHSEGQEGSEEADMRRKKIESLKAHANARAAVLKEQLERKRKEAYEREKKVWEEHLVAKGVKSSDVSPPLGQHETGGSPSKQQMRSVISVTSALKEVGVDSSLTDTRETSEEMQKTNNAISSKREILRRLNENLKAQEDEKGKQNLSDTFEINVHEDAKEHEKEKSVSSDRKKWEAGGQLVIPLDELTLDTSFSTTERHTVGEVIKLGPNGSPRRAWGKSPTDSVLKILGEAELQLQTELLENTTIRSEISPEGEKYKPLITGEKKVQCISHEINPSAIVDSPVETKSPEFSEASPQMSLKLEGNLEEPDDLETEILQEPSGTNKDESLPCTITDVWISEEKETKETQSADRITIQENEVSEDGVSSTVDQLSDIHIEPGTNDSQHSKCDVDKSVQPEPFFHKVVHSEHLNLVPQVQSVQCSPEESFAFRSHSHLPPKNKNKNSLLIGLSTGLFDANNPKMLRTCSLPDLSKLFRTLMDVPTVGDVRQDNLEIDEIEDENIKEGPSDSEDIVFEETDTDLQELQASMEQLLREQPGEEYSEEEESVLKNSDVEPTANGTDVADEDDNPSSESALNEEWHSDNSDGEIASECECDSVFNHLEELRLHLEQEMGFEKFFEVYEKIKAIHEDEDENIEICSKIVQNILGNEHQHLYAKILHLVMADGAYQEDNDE

[3] = target: T2, Serine/threonine-protein kinase Nek1 (Homo sapiens); conditions: at 1 µM
[4] = target: T3, Serine/threonine-protein kinase Nek2 (Homo sapiens) (UniProt P51955); conditions: at 0.1 µM
T3 sequence (whole entry): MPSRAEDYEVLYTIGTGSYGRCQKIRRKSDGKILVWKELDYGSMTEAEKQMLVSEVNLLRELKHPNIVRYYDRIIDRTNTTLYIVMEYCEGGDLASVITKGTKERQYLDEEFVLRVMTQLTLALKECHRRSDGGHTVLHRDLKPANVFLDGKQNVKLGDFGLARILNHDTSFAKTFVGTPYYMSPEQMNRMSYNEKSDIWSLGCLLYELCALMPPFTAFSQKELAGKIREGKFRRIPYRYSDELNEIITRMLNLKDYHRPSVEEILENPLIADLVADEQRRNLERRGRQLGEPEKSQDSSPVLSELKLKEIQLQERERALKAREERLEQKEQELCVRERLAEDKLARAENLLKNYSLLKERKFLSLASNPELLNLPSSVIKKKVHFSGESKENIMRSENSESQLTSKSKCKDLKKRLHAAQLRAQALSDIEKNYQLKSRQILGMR

[5] = target: T3, Serine/threonine-protein kinase Nek2 (Homo sapiens); conditions: at 1 µM
[6] = target: Serine/threonine-protein kinase Nek6 (Homo sapiens) (UniProt Q9HC98); conditions: at 0.1 µM
[7] = target: Serine/threonine-protein kinase Nek6 (Homo sapiens) (UniProt Q9HC98); conditions: at 1 µM
[8] = target: Serine/threonine-protein kinase Nek7 (Homo sapiens) (UniProt Q8TDX7); conditions: at 0.1 µM
[9] = target: Serine/threonine-protein kinase Nek7 (Homo sapiens) (UniProt Q8TDX7); conditions: at 1 µM
[10] = target: T4, Serine/threonine-protein kinase Nek9 (Homo sapiens) (UniProt Q8TD19); conditions: at 0.1 µM
T4 sequence (whole entry): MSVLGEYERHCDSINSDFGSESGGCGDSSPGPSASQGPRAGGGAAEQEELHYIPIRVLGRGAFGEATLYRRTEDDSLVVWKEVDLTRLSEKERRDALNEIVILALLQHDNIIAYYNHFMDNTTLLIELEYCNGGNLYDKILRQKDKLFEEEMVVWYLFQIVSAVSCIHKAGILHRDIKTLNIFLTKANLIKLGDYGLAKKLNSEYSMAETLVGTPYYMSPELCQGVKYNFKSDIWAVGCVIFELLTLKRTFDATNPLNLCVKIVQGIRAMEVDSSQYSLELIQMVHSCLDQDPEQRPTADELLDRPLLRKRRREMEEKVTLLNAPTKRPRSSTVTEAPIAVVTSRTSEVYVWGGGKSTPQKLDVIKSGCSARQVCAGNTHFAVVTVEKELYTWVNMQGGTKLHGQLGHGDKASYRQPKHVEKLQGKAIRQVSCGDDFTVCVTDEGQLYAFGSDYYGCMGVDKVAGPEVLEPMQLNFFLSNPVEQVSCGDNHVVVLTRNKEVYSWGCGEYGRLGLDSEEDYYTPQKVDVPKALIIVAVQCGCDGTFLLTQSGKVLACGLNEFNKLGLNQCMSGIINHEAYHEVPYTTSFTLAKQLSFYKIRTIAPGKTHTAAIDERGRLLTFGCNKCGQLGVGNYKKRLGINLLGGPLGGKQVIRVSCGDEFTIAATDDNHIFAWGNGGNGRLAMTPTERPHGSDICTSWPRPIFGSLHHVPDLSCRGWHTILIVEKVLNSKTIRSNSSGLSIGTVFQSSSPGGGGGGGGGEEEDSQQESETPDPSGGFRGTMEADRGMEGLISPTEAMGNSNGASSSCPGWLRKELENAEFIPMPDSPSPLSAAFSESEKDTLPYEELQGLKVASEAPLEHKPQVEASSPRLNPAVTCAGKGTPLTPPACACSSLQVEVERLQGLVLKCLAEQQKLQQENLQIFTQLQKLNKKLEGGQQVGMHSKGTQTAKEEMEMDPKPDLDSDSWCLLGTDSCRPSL

[11] = target: T4, Serine/threonine-protein kinase Nek9 (Homo sapiens); conditions: at 1 µM
[12] = target: Serine/threonine-protein kinase PLK1 (Homo sapiens) (UniProt P53350); conditions: at 0.1 µM
[13] = target: Serine/threonine-protein kinase PLK1 (Homo sapiens) (UniProt P53350); conditions: at 1 µM
[14] = target: T5, Dual specificity protein kinase TTK (Homo sapiens) (UniProt P33981); conditions: at 0.1 µM
T5 sequence (whole entry): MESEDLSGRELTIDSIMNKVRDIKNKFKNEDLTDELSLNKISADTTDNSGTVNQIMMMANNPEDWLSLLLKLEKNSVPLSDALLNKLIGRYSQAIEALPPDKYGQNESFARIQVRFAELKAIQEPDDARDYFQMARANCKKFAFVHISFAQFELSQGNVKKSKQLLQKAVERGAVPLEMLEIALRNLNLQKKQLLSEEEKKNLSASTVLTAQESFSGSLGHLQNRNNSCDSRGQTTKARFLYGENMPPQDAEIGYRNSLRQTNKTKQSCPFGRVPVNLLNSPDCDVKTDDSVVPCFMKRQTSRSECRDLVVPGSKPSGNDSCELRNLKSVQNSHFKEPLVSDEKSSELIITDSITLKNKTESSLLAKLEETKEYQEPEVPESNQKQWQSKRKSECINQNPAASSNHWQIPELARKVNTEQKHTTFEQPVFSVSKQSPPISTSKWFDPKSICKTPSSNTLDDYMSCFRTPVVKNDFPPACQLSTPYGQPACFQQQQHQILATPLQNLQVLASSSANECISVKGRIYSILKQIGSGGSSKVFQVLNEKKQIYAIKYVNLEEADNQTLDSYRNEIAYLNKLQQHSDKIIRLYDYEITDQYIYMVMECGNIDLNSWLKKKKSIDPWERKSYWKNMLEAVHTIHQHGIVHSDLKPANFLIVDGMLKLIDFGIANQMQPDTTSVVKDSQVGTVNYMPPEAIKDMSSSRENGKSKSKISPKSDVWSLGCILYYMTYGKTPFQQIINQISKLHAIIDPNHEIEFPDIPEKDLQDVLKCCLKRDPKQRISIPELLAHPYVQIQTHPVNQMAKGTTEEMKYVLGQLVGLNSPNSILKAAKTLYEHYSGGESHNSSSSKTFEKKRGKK

[15] = system: T6, Receptor-type tyrosine-protein kinase FLT3 (Homo sapiens), P36888 [D835Y]; conditions: at 1 µM
T6 sequence (whole entry): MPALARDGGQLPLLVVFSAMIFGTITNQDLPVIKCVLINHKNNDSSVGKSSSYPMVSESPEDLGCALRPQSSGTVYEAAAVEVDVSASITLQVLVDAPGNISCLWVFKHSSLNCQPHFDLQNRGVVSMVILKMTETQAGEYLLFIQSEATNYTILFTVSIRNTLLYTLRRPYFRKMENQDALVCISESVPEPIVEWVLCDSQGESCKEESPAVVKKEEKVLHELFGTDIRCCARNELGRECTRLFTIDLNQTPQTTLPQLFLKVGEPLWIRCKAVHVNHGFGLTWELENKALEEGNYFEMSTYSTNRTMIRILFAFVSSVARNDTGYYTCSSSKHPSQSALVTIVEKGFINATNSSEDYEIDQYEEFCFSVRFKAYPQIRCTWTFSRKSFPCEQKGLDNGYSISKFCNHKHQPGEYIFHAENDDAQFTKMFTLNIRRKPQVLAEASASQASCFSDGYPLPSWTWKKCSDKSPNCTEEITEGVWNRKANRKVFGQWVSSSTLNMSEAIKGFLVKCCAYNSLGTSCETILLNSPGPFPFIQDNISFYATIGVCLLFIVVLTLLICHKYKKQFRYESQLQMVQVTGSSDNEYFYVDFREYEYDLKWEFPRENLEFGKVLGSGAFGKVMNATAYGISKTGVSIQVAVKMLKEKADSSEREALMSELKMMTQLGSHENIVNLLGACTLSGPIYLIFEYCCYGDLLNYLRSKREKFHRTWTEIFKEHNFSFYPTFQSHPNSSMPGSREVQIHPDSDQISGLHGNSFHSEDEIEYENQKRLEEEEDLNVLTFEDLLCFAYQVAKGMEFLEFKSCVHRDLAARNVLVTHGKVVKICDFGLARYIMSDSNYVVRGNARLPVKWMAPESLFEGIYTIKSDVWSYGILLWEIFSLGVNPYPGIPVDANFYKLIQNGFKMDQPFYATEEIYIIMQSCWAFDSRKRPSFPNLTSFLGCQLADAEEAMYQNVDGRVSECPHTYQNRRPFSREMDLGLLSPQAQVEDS

[16] = target: Vascular endothelial growth factor receptor 3 (Homo sapiens) (UniProt P35916); conditions: at 0.1 µM
[17] = target: Vascular endothelial growth factor receptor 3 (Homo sapiens) (UniProt P35916); conditions: at 1 µM
[18] = target: Macrophage colony-stimulating factor 1 receptor (Homo sapiens) (UniProt P07333); conditions: at 0.1 µM
[19] = target: Macrophage colony-stimulating factor 1 receptor (Homo sapiens) (UniProt P07333); conditions: at 1 µM
[20] = target: Tyrosine-protein kinase Fyn (Homo sapiens) (UniProt P06241); conditions: at 0.1 µM
Sequence of Tyrosine-protein kinase Fyn (Homo sapiens) (P06241 2-537 limits assumed): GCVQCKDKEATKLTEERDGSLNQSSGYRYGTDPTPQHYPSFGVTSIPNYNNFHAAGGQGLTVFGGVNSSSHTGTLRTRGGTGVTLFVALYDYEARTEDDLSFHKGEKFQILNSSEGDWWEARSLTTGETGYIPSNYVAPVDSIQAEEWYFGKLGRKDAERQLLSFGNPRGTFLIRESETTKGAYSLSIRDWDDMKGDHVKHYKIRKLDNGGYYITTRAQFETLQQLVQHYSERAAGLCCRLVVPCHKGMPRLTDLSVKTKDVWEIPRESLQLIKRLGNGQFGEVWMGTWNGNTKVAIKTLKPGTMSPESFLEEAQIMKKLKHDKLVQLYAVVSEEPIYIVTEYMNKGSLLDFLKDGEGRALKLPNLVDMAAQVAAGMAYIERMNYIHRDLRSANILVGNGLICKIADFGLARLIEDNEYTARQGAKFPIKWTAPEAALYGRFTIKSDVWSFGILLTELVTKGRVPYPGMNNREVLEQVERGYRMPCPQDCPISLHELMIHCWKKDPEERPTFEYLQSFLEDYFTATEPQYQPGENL

Sequence of Serine/threonine-protein kinase Nek7 (Homo sapiens) (Q8TDX7 whole entry, looked up): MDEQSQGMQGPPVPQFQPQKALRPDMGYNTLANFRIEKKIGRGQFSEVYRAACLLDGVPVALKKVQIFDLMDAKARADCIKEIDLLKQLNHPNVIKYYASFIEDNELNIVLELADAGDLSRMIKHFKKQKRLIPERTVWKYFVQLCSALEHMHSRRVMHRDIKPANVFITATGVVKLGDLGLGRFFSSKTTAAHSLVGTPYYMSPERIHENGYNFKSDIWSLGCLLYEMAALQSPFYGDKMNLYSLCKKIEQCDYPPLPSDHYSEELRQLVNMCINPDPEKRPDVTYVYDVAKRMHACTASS
Sequence of Vascular endothelial growth factor receptor 3 (Homo sapiens) (P35916 whole entry): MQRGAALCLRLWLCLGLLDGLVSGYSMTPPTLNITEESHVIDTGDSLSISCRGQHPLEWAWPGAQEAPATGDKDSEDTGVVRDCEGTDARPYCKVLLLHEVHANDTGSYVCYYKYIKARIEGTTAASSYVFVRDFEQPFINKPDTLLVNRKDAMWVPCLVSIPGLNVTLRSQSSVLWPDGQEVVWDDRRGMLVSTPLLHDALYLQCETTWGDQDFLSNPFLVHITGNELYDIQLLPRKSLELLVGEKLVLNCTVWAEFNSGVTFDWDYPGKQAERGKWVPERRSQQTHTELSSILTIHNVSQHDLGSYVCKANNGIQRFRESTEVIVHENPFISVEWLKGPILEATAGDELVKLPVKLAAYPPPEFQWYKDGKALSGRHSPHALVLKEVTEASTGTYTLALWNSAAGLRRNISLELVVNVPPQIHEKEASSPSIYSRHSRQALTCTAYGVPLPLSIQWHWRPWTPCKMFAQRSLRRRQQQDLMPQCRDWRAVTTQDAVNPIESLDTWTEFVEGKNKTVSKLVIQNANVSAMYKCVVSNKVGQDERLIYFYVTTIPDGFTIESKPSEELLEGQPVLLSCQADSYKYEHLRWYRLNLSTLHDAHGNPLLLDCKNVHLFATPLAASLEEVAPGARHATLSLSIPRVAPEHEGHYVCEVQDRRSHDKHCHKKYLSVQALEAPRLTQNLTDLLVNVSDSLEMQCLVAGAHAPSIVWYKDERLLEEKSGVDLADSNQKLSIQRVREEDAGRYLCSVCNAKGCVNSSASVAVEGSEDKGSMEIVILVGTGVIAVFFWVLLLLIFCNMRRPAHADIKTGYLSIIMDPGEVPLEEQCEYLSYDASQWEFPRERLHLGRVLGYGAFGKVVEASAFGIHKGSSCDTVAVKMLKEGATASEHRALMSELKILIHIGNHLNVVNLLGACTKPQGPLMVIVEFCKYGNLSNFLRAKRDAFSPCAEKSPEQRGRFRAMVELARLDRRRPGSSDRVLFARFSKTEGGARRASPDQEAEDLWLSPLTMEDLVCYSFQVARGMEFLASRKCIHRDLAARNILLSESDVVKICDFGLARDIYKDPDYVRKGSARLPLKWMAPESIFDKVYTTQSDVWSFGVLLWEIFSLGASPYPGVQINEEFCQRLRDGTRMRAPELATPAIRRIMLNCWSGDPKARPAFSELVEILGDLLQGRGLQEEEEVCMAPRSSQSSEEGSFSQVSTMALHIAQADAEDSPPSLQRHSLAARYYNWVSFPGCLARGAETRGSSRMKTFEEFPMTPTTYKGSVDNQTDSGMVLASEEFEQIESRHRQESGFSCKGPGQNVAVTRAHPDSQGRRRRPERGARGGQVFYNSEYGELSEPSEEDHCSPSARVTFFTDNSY
Sequence of Serine/threonine-protein kinase Nek6 (Homo sapiens) (Q9HC98 whole entry): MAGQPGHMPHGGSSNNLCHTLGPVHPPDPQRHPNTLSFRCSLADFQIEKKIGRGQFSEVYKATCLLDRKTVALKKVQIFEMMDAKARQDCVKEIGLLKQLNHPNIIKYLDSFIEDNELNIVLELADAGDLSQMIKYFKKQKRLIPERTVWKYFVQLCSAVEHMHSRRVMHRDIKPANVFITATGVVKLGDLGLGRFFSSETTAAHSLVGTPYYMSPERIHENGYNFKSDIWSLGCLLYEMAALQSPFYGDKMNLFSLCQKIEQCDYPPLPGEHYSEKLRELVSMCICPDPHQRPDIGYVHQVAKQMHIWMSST
Sequence of Macrophage colony-stimulating factor 1 receptor (Homo sapiens) (P07333 whole entry): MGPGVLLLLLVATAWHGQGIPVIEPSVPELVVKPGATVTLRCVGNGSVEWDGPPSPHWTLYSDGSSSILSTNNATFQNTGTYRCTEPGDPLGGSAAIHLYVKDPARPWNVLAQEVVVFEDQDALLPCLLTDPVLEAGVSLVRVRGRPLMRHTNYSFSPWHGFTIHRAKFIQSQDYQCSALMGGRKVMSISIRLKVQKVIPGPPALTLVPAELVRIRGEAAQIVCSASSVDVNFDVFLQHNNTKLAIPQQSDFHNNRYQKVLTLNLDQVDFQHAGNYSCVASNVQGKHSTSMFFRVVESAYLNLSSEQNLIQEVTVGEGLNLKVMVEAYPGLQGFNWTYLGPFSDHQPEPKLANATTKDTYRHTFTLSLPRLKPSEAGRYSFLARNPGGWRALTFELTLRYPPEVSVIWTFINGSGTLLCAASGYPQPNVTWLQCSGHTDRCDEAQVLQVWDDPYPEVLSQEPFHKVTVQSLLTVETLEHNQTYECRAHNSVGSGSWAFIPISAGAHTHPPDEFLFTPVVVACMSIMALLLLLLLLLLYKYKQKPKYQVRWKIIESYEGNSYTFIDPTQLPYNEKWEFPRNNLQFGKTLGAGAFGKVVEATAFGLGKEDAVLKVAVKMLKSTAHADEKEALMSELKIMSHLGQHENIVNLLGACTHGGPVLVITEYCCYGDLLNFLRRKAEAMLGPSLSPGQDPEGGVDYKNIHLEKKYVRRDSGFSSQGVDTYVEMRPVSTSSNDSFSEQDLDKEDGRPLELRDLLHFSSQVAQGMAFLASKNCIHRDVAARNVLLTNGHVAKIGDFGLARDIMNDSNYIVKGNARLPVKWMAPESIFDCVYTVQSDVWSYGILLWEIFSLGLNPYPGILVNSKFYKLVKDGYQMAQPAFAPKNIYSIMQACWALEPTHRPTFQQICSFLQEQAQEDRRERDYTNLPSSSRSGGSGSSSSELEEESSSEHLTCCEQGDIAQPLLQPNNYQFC
Sequence of Serine/threonine-protein kinase PLK1 (Homo sapiens) (P53350 whole entry): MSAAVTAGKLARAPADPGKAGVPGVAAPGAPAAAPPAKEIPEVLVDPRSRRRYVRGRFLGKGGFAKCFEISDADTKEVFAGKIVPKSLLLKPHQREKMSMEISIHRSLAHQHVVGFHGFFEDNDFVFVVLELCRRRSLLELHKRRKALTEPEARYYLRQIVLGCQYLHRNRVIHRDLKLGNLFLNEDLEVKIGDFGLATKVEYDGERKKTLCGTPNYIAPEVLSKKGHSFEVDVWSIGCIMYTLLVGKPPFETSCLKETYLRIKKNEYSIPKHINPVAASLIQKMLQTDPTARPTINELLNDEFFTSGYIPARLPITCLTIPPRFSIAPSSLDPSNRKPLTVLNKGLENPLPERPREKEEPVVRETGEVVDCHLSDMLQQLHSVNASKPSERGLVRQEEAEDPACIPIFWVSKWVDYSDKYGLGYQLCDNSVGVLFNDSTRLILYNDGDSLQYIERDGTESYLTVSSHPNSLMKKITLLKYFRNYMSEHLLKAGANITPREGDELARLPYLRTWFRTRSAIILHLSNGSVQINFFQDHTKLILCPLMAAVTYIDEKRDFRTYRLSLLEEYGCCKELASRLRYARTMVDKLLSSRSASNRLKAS

SMILES | inhibition [1] | inhibition [2] | inhibition [3] | inhibition [4] | inhibition [5] | inhibition [6] | inhibition [7] | inhibition [8] | inhibition [9] | inhibition [10] | inhibition [11] | inhibition [12] | inhibition [13] | inhibition [14] | inhibition [15] | inhibition [16] | inhibition [17] | inhibition [18] | inhibition [19] | inhibition [20]
Cc1cc(O)cc(C)c1/C=C/c1cncc(C(=O)N(C)C)c1 | 2.2% | 2.11% | 5.18% | 2.6% | 3.87% | 2.43% | 0.38% | 3.87% | 4.65% | 11.4% | 4.45% | 5.15% | 3.62% | 1.2% | 5.04% | 4.71% | 3.92% | 1.52% | 5.32% | 3.23%
O=C(Nc1ccc(Oc2ccc3[nH]c(NC(=O)c4ccco4)nc3c2)cc1)Nc1cc(C(F)(F)F)ccc1F | -0.41% | 0.66% | 0.27% | 0.32% | 0.28% | -0.01% | -0.32% | 0.83% | 0.99% | -0.1% | 6.87% | 0.92% | 1.34% | -0.11% | 30.6% | -7.79% | 38.1% | 15.4% | 72.8% | -1.01%
